Most compounds without a hit are left out; they make up all but 1.2% or so of the library.
Yp Topo-I inh = Yersinia pestis topoisomerase I inhibitors, primary screen, biochemical, cleavage product accumulation, plate reader, single point. activity, % at 10 µM. DNA topoisomerase I (Yersinia pestis CO92). AID 504884, 2011. 360,000 compounds, 0.064% hits. Y. pestis Topo-I cleavage product accumulation; in the data active = activity above about 50%, passing the limit was not always enough
VHR inh abs = VHR1 phosphatase inhibitors, primary screen, biochemical, absorbance, uHTS. recombinant VHR phosphatase, pNPP absorbance. inhibition, % at 13.3 µM. 290,000 compounds, 0.52% hits. AID 1654, 2009; in the data active = inhibition above about 50%
Target sequence (P51452 whole entry, looked up): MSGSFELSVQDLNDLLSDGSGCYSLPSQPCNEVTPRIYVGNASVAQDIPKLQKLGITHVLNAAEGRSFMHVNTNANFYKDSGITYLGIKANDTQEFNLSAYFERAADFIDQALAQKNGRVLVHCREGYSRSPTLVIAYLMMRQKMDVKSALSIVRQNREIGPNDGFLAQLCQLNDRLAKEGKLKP
PfHsp40 rescue = rescue of yeast from PfHsp40 toxicity, primary screen, S. cerevisiae, ATP luminescence. S. cerevisiae expressing PfHsp40, growth rescue. AID 504582, 2011. growth rescue, % at 12.5 µM. 340,000 compounds, 0.68% hits; in the data active = growth rescue above about 28%, passing the limit was not always enough;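 note: yeast W303a lacking pdr1 and pdr3 grown in galactose medium; growth measured after three days at 30 °C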
TcdB inh = TcdB glycohydrolase inhibitors, primary screen, biochemical, single point, plate reader | Toxin B (Clostridioides difficile), P18177 | TcdB glycohydrolase enzymatic assay | inhibition, % at 9.99 µM | 350,000 compounds, 0.24% hits; in the data active = inhibition above about 10%
Mtb BioA inh = M. tuberculosis BioA enzyme inhibitors, primary screen, biochemical, plate reader, single point, HTS; purified M. tuberculosis BioA enzyme; inhibition, % at 9.99 µM; 360,000 compounds, 0.096% hits; AID 602481, 2012; in the data active = inhibition above about 40%
BH1578 lux ind = inducers of Vibrio cholerae quorum light production without autoinducers, primary screen, BH1578 luxS cqsA deficient, single point. activation, % at 18.7 µM. 350,000 compounds, 0.16% hits. V. cholerae BH1578 lux reporter, luminescence, 6 h; in the data active = activation mostly above about 9.7%, no sharp cut-off
* marks the source's active call; other numbers are inactive results; i = inactive; · = no result shown; ! = not active in a repeat.

SMILES	Yp Topo-I inh	VHR inh abs	PfHsp40 rescue	TcdB inh	Mtb BioA inh	BH1578 lux ind
CCOc1ccc(NS(=O)(=O)c2cnc(Cl)c(Cl)c2)cc1	4.4	-5.3	87.7*	·	·	4.2
CCOC(=O)c1c(NC(=O)COC(=O)c2cccnc2OCC)sc(C(=O)N(CC)CC)c1C	31.0	·	-0.5	4.6	-0.9	-0.8
C[C@H]1CCC/C=C/[C@@H]2C[C@H](O)C[C@H]2[C@H](O)/C=C/C(=O)O1	0.1	·	47.1*!	0.0	-1.1	0.4
CC1CC(=O)N(c2ccc(NCCc3ccccc3)c([N+](=O)[O-])c2)C1=O (stereo not drawn)	16.4	-41.5	-0.3	0.8	-2.2	-0.8
Cc1cccc(N2CCN(S(=O)(=O)c3ccc4c(c3)CCN4C(=O)CCC(=O)O)CC2C)c1 (stereo not drawn)	8.9	54.5*	1.5	0.3	-1.8	-0.2
CCOc1ccc(NC(=O)CSc2n[nH]c(N)n2)c([N+](=O)[O-])c1	-2.3	2.6	-1.1	·	0.1	i
O=C(N/N=C/c1cc([N+](=O)[O-])ccc1O)c1cccc2cc[nH]c12	1.8	3.5	-0.5	0.8	0.1	-0.3
COC(=O)c1cc(S(=O)(=O)N2CCOCC2)c(Cl)cc1N1CCOCC1	1.2	6.2	-0.6	·	-0.2	·
Fc1ccc(/C=C\c2nccc3c2[nH]c2ccccc23)cc1	-16.6	21.5	0.1	11.5*	1.3	i
CC(C)OCCCn1c(SC(C)C(=O)NCC2CCCO2)nc2cc(Cl)ccc2c1=O (stereo not drawn)	20.9	·	3.5	1.9	·	-5.3
N/C(=N\OC(=O)CCC(=O)O)c1ncc(C(F)(F)F)cc1Cl	8.2	16.9	0.4	0.0	·	2.4
CCOc1ccc(CN2CCNC(=O)C2CC(=O)NCCc2ccccn2)cc1 (stereo not drawn)	9.3	6.7	4.8	0.3	·	-0.6
Cc1cc(C)c(S(=O)(=O)c2ccc(C(C)(C)C)cc2)c(Cl)n1	40.9	52.6*	1.9	-1.2	0.8	-0.3
CN1C(=O)c2cc(NS(=O)(=O)c3ccc(F)cc3)ccc2OC[C@@H]2O[C@H](CC(=O)NCC(F)(F)F)CC[C@@H]21	·	·	·	-0.7	-1.1	·
Cc1cc(C)c2nc(NNC(=O)c3ccc(S(=O)(=O)N4CCCC(C)C4)cc3)sc2c1 (stereo not drawn)	-1.9	3.9	96.7*	1.2	-0.2	i
CCCCN(C)C(=S)Nc1ccc2nc(N3CCN(CC)CC3)cc(C)c2c1	-4.1	45.5	0.6	-0.2	·	-0.3
CCc1ccc(C2=NN(C(=O)OC)C(O)(C(F)(F)F)C2)cc1 (stereo not drawn)	-3.6	51.7*	0.5	·	0.0	-1.5
O=S(=O)(Nc1ccc(O)cc1)c1cccc2cccnc12	2.7	-3.7	-0.6	10.6*	-1.1	-0.2
Cc1ccccc1NC(=S)N1CCC(C(=O)c2ccc(F)cc2)CC1	6.7	-16.2	-0.8	0.5	0.3	4.8
O=C(NN=Cc1ccc(F)cc1)c1ccccc1NS(=O)(=O)c1cccs1	3.7	·	-1.6	2.8	-0.4	-3.8
COc1ccc(/C=C/C(=O)c2ccc([N+](=O)[O-])o2)cc1OC	·	·	·	0.8	·	·
CC(=O)c1cccc(NC(=O)COC(=O)c2ccc3c(c2)OCCO3)c1	-9.8	11.0	0.5	0.1	-1.0	-1.3
COc1ccc(C(C)(C)C)cc1NC(=O)COC(=O)c1ncc(Cl)c(Cl)c1Cl	17.6	-9.7	2.0	0.7	-2.7	-0.3
COc1ccccc1C#CC1=CC(=O)CC(C)(C)C1	11.5	·	·	0.1	2.2	-0.1
CCOC(=O)c1ccc(N=Cc2nc(-c3ccccc3)oc2OC(C)=O)cc1	17.5	17.5	-2.4	·	-0.6	-8.8
SMILES	Yp Topo-I inh	VHR inh abs	PfHsp40 rescue	TcdB inh	Mtb BioA inh	BH1578 lux ind
CCN(CC)CCC(=O)N1c2ccccc2CCc2ccc(NC(=O)OC)cc21	-3.4	-6.1	0.9	0.7	-2.7	-4.1
Cc1ccc(C(=O)NCCC(=O)NCc2ccco2)cc1	4.0	53.5*	0.9	-0.7	0.3	0.5
C#Cc1ccc(CN2CCCC(C(=O)Nc3ccccc3Oc3cccnc3)C2)cc1 (stereo not drawn)	19.7	55.6*	-0.8	0.7	0.2	0.5
COc1ccc(CC(=O)Oc2cc(C)ccc2C)cc1	7.8	58.2*	1.9	0.0	·	i
O=[N+]([O-])c1ccc(C2=NN(CCO)C(=Nc3ccc(OC(F)(F)F)cc3)SC2)cc1	-12.8	14.4	52.7*	0.6	·	i
CC(C)(C)N1C(=O)c2ccc(C(=O)Nc3ccc(O)cc3)cc2C1=O	9.7	0.7	-0.4	22.5*	4.9	i
CCCCC/C=C/C1=CC(=O)C[C@H](c2ccc(OC)cc2)C1	15.7	·	44.0*	1.2	0.9	i
COCC(=O)N1CC[C@@H]2[C@H]1c1cc(-c3ccc(F)cc3)ccc1N(C)[C@H]2CO	·	·	·	14.7*	13.0	·
COc1cccc(/C=C/C(=O)OCC(=O)c2ccc[nH]2)c1	5.6	·	·	-1.2	0.9	-0.5
CCOC(=O)[C@@H]1[C@H]2COc3cc(OC)ccc3[C@@H]2N2C(=O)N(c3cccc(C)c3)C(=O)[C@]12C	-9.3	·	64.7*	1.0	-0.3	-0.1
C/C(=N\NC(=O)c1ccc(O)cc1)c1cccc(NC(=O)c2ccc(Cl)cc2)c1	6.4	·	44.3*	0.6	7.2	-1.0
CCOc1ccc(NC(=O)CSc2nnc(C3CC3)n2C2CC2)cc1	2.0	·	-1.1	1.0	-1.0	-0.9
Cc1cc(Br)ccc1OCCOCCN1CCCC1	0.9	34.6	1.6	1.8	-2.4	i
O=C(COc1cccc2c1CCN(Cc1ccccc1F)C2=O)N1CCOCC1	·	28.6	·	·	·	·
COC(=O)c1cc(C)nc2c1C(=O)C(=O)C=C2N1CCOCC1	4.7	53.6*	-0.4	-2.6	-2.2	-0.4
C=CC[C@@H](Cc1ccc(F)cc1)C(=O)OC[C@H]1CCCN1C(=O)[C@@H](CC=C)CC(=O)N[C@@H](CO)Cc1ccccc1	22.9	·	32.4*	0.6	-0.6	i
COc1cc(/C=C/C(=O)c2ccc([N+](=O)[O-])o2)ccc1O	-12.9	·	18.7	11.6*	0.8	i
CCCS(=O)(=O)NC(=O)C1(C)CCN(C(=O)c2cccc3ccccc23)C1 (stereo not drawn)	4.3	·	·	2.0	0.2	i
Cc1ccc(S(=O)(=O)N[C@@H]2CC[C@H](CC(=O)NCc3ccccc3F)O[C@@H]2CO)cc1	·	·	·	0.1	-3.8	·
Cc1ccc(S(=O)(=O)Oc2ccc(/C=N/NC(=O)c3nn(C)cc3[N+](=O)[O-])cc2)cc1	21.6	-4.8	1.0	13.9*	·	-0.1
Nc1n[nH]c(-c2cccc([N+](=O)[O-])c2)n1	-4.9	-9.9	1.1	·	3.3	-0.2
Cc1ccc(-c2cc(C(=O)OC3CCOC3=O)c3ccccc3n2)c(C)c1 (stereo not drawn)	24.6	26.4	3.3	18.0*	-0.5	-1.4

From PubChem BioAssay
